Laboratory results from PubChem BioAssay AID1159580 (chemical genetic matrix, 2015).
Among all 5,500 compounds or so, about 2,000 (36%) were called active. Not shown: some 18% with an inconclusive outcome. No stated cut-off is given here; in the data, active means normalized growth mostly below about 0.91 (no sharp cut-off); inconclusive means no clear call, values can overlap the other calls; inactive means mostly above about 0.92. Some of the results follow.

Test: chemical genetic growth profiling, strain panel (AID 1159580);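 further: tested at 20 µM; growth read once vehicle control cultures reached saturation at 30 °C; 1 = growth at the plate median or of vehicle wells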
Conditions: growth OD

Measured: normalized growth

CCN(CC)CCOc1ccc2c(c1)C(=O)c1cc(OCCN(CC)CC)ccc1-2
inactive: S. cerevisiae deletion strains, locus YJR075W, strain HOC1, stronger effect = lower value 0.998 | S. cerevisiae deletion strains, locus YKL009W, strain mrt4, stronger effect = lower value 0.973 | S. cerevisiae deletion strains, locus YKL068W, stronger effect = lower value 0.975 | S. cerevisiae deletion strains, locus YKL085W, strain MDH1 (second series), stronger effect = lower value 1.02 | S. cerevisiae deletion strains, locus YKL085W, strain MDH1, stronger effect = lower value 1.02 | S. cerevisiae deletion strains, locus YKL160W, strain elf1, stronger effect = lower value 0.96 | S. cerevisiae deletion strains, locus YKL190W, strain CNB1, stronger effect = lower value 0.991 | S. cerevisiae deletion strains, locus YKR001C, strain vps1, stronger effect = lower value 0.986 | S. cerevisiae deletion strains, locus YKR026C, strain gcn3, stronger effect = lower value 0.98 | S. cerevisiae deletion strains, locus YKR091W, strain srl3, stronger effect = lower value 0.982 | S. cerevisiae deletion strains, locus YLL001W, strain dnm1, stronger effect = lower value 1.01 | S. cerevisiae deletion strains, locus YLL026W, stronger effect = lower value 0.992 | S. cerevisiae deletion strains, locus YLL041C, strain sdh2, stronger effect = lower value 0.998 | S. cerevisiae deletion strains, locus YLR027C, strain aat2, stronger effect = lower value 0.996 | S. cerevisiae deletion strains, locus YLR039C, strain RIC1, stronger effect = lower value 0.963 | S. cerevisiae deletion strains, locus YLR058C, strain SHM2, stronger effect = lower value 0.994 | S. cerevisiae deletion strains, locus YLR102C, strain apc9, stronger effect = lower value 0.975 | S. cerevisiae deletion strains, locus YLR113W, strain HOG1, stronger effect = lower value 0.988 | S. cerevisiae deletion strains, locus YLR221C, strain rsa3, stronger effect = lower value 0.993 | S. cerevisiae deletion strains, locus YLR258W, strain gsy2, stronger effect = lower value 0.979 | S. cerevisiae deletion strains, locus YLR262C, strain YPT6 (second series), stronger effect = lower value 1.05 | S. cerevisiae deletion strains, locus YLR262C, strain YPT6, stronger effect = lower value 0.96 | S. cerevisiae deletion strains, locus YLR268W, strain sec22, stronger effect = lower value 0.984 | S. cerevisiae deletion strains, locus YLR320W, strain mms22, stronger effect = lower value 0.995 | S. cerevisiae deletion strains, locus YLR330W, strain CHS5, stronger effect = lower value 0.988 | S. cerevisiae deletion strains, locus YLR342W, strain FKS1 (second series), stronger effect = lower value 1.01 | S. cerevisiae deletion strains, locus YLR342W, strain FKS1, stronger effect = lower value 0.981 | S. cerevisiae deletion strains, locus YLR357W, strain rsc2, stronger effect = lower value 0.963 | S. cerevisiae deletion strains, locus YLR370C, strain arc18, stronger effect = lower value 0.987 | S. cerevisiae deletion strains, locus YLR371W, strain rom2, stronger effect = lower value 0.961 | S. cerevisiae deletion strains, locus YLR384C, strain iki3, stronger effect = lower value 0.984 | S. cerevisiae deletion strains, locus YLR418C, strain cdc73, stronger effect = lower value 1.06 | S. cerevisiae deletion strains, locus YML016C, strain PPZ1, stronger effect = lower value 0.995 | S. cerevisiae deletion strains, locus YML032C, strain rad52, stronger effect = lower value 0.968 | S. cerevisiae deletion strains, locus YML120C, strain ndi1, stronger effect = lower value 0.985 | S. cerevisiae deletion strains, locus YML124C, strain tub3, stronger effect = lower value 0.987 | S. cerevisiae deletion strains, locus YMR058W, strain fet3, stronger effect = lower value 0.994 | S. cerevisiae deletion strains, locus YMR078C, strain ctf18, stronger effect = lower value 0.978 | S. cerevisiae deletion strains, locus YMR125W, strain sto1, stronger effect = lower value 0.978 | S. cerevisiae deletion strains, locus YMR129W, stronger effect = lower value 0.982 | S. cerevisiae deletion strains, locus YMR205C, strain PFK2, stronger effect = lower value 0.969 | S. cerevisiae deletion strains, locus YMR223W, strain ubp8, stronger effect = lower value 0.982 | S. cerevisiae deletion strains, locus YMR231W, strain pep5, stronger effect = lower value 0.99 | S. cerevisiae deletion strains, locus YMR263W, strain SAP30, stronger effect = lower value 1 | S. cerevisiae deletion strains, locus YMR307W, strain GAS1, stronger effect = lower value 1.09 | S. cerevisiae deletion strains, locus YNL067W, strain RPL9B, stronger effect = lower value 0.999 | S. cerevisiae deletion strains, locus YNL071W, strain lat1, stronger effect = lower value 0.988 | S. cerevisiae deletion strains, locus YNL128W, strain TEP1, stronger effect = lower value 0.987 | S. cerevisiae deletion strains, locus YNL153C, strain GIM3, stronger effect = lower value 1.01 | S. cerevisiae deletion strains, locus YNL183C, strain NPR1, stronger effect = lower value 0.939 | S. cerevisiae deletion strains, locus YNL209W, strain ssb2, stronger effect = lower value 0.976 | S. cerevisiae deletion strains, locus YNL233W, strain BNI4, stronger effect = lower value 1.02 | S. cerevisiae deletion strains, locus YNL248C, strain rpa49, stronger effect = lower value 0.98 | S. cerevisiae deletion strains, locus YNL250W, strain rad50, stronger effect = lower value 0.983 | S. cerevisiae deletion strains, locus YNL271C, strain bni1, stronger effect = lower value 0.993 | S. cerevisiae deletion strains, locus YNL298W, strain CLA4, stronger effect = lower value 0.971 | S. cerevisiae deletion strains, locus YNL307C, strain MCK1, stronger effect = lower value 0.975 | S. cerevisiae deletion strains, locus YNL322C, strain KRE1 (second series), stronger effect = lower value 0.96 | S. cerevisiae deletion strains, locus YNL322C, strain KRE1, stronger effect = lower value 0.983 | S. cerevisiae deletion strains, locus YNR049C, strain mso1, stronger effect = lower value 0.968 | S. cerevisiae deletion strains, locus YNR052C, strain pop2, stronger effect = lower value 0.975 | S. cerevisiae deletion strains, locus YOL006C, strain TOP1, stronger effect = lower value 1.02 | S. cerevisiae deletion strains, locus YOL012C, strain htz1 0.871 | S. cerevisiae deletion strains, locus YOL147C, strain pex11, stronger effect = lower value 0.992 | S. cerevisiae deletion strains, locus YOR001W, strain rrp6, stronger effect = lower value 0.988 | S. cerevisiae deletion strains, locus YOR061W, strain CKA2, stronger effect = lower value 0.994 | S. cerevisiae deletion strains, locus YOR069W, strain VPS5, stronger effect = lower value 0.996 | S. cerevisiae deletion strains, locus YOR070C, strain gyp1, stronger effect = lower value 0.989 | S. cerevisiae deletion strains, locus YOR080W, strain dia2, stronger effect = lower value 0.983 | S. cerevisiae deletion strains, locus YOR083W, strain WHI5, stronger effect = lower value 0.968 | S. cerevisiae deletion strains, locus YOR106W, strain vam3, stronger effect = lower value 0.944 | S. cerevisiae deletion strains, locus YOR136W, strain idh2, stronger effect = lower value 0.985 | S. cerevisiae deletion strains, locus YOR144C, strain elg1, stronger effect = lower value 0.97 | S. cerevisiae deletion strains, locus YOR184W, strain ser1, stronger effect = lower value 0.976 | S. cerevisiae deletion strains, locus YOR231W, strain MKK1, stronger effect = lower value 0.985 | S. cerevisiae deletion strains, locus YOR265W, strain rbl2, stronger effect = lower value 0.976 | S. cerevisiae deletion strains, locus YOR270C, strain vph1, stronger effect = lower value 1.07 | S. cerevisiae deletion strains, locus YOR290C, strain snf2, stronger effect = lower value 0.964 | S. cerevisiae deletion strains, locus YOR316C, strain cot1, stronger effect = lower value 0.995 | S. cerevisiae deletion strains, locus YPL051W, strain arl3, stronger effect = lower value 0.97 | S. cerevisiae deletion strains, locus YPL055C, strain LGE1, stronger effect = lower value 1.02 | S. cerevisiae deletion strains, locus YPL078C, strain atp4, stronger effect = lower value 0.981 | S. cerevisiae deletion strains, locus YPL106C, strain sse1, stronger effect = lower value 0.979 | S. cerevisiae deletion strains, locus YPL240C, strain hsp82, stronger effect = lower value 0.996 | S. cerevisiae deletion strains, locus YPL241C, strain CIN2, stronger effect = lower value 0.971 | S. cerevisiae deletion strains, locus YPL256C, strain CLN2, stronger effect = lower value 0.979 | S. cerevisiae deletion strains, locus YPR119W, strain clb2, stronger effect = lower value 0.988 | S. cerevisiae deletion strains, locus YPR141C, strain kar3, stronger effect = lower value 0.989 | S. cerevisiae deletion strains, locus YPR163C, strain tif3, stronger effect = lower value 0.97 | S. cerevisiae deletion strains, locus YPR167C, strain met16, stronger effect = lower value 1 | S. cerevisiae deletion strains, strain wtn01, stronger effect = lower value 0.993 | S. cerevisiae strains, strain wild type, stronger effect = lower value 0.995
